Assay results taken from PubChem BioAssay AID1159580 (chemical genetic matrix, 2015).
Several values for one entry are separate records, joined by “and”; a condition that tells them apart may be missing. Identical values can stand only once. Among all 5,500 compounds or so, about 2,000 (36%) were called active. Roughly 18% stayed inconclusive and do not appear here. The list shows a part of the results. Unmarked numbers belong to inactive results. Cut-off read from the data, not from the text of the source: active = normalized growth mostly below about 0.91 (no sharp cut-off); inconclusive = no clear call, values can overlap the other calls; inactive = mostly above about 0.92.

Assay: chemical genetic growth profiling, strain panel (AID 1159580);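 note: tested at 20 µM; growth read once vehicle control cultures reached saturation at 30 °C; 1 = growth at the plate median or of vehicle wells; lower values mean less growth of the strain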
Conditions: S. cerevisiae deletion strains, growth OD

Structure (SMILES): O=C1CC[C@]23C=CC(=O)NCCCCNCCCNC(=O)/C=C/c4ccc(c2c4)O[C@@H]3C1
- normalized growth (locus YAL021C, strain ccr4, active compounds read low): 1.02
- normalized growth (locus YAL026C, strain drs2, active compounds read low): 1.04
- normalized growth (locus YAL030W, strain snc1, active compounds read low): 1.01
- normalized growth (locus YBL061C, strain skt5, active compounds read low): 1.02
- normalized growth (locus YBR009C, strain hhf1, active compounds read low): 1.03
- normalized growth (locus YBR021W, strain FUR4, active compounds read low): 0.999
- normalized growth (locus YBR023C, strain chs3, active compounds read low): 1.02
- normalized growth (locus YBR171W, strain sec66, active compounds read low): 1.01
- normalized growth (locus YBR229C, strain ROT2, active compounds read low): 1.01
- normalized growth (locus YBR231C, strain swc5, active compounds read low): 1.01
- normalized growth (locus YBR279W, strain paf1, active compounds read low): 1
- normalized growth (locus YCL011C, strain gbp2, active compounds read low): 1
- normalized growth (locus YCL016C, strain dcc1, active compounds read low): 1.03
- normalized growth (locus YCL029C, strain bik1, active compounds read low): 0.997
- normalized growth (locus YCL061C, strain MRC1, active compounds read low): 1
- normalized growth (locus YCL069W, strain vba3, active compounds read low): 1.01
- normalized growth (locus YCR088W, strain abp1, active compounds read low): 1.02
- normalized growth (locus YDL005C, strain med2, active compounds read low): 1.02
- normalized growth (locus YDL035C, strain GPR1, active compounds read low): 1.05
- normalized growth (locus YDL040C, strain nat1, active compounds read low): 1
- normalized growth (locus YDL074C, strain BRE1, active compounds read low): 1.05
- normalized growth (locus YDL101C, strain DUN1, active compounds read low): 1
- normalized growth (locus YDL134C, strain PPH21, active compounds read low): 0.954
- normalized growth (locus YDL185W, strain tfp1, active compounds read low): 0.993
- normalized growth (locus YDL192W, strain arf1, active compounds read low): 1.02
- normalized growth (locus YDR001C, strain nth1, active compounds read low): 1.01
- normalized growth (locus YDR069C, strain doa4, active compounds read low): 1.03
- normalized growth (locus YDR101C, strain arx1, active compounds read low): 0.997
- normalized growth (locus YDR137W, strain rgp1, active compounds read low): 0.993
- normalized growth (locus YDR150W, strain NUM1, active compounds read low): 1.01
- normalized growth (locus YDR159W, strain sac3, active compounds read low): 1.03
- normalized growth (locus YDR162C, strain NBP2, active compounds read low): 1.02
- normalized growth (locus YDR195W, strain ref2): 1.02
- normalized growth (locus YDR297W, strain sur2, active compounds read low): 1.01
- normalized growth (locus YDR318W, strain mcm21, active compounds read low): 1.01
- normalized growth (locus YDR334W, strain swr1, active compounds read low): 1.01
- normalized growth (locus YDR335W, strain msn5, active compounds read low): 1.03
- normalized growth (locus YDR388W, active compounds read low): 0.993
- normalized growth (locus YDR392W, strain spt3, active compounds read low): 1.01
- normalized growth (locus YDR502C, strain sam2, active compounds read low): 0.963
- normalized growth (locus YEL003W, strain gim4, active compounds read low): 1.01
- normalized growth (locus YEL037C, strain rad23, active compounds read low): 1.02
- normalized growth (locus YEL061C, strain CIN8 (second series), active compounds read low): 1.01
- normalized growth (locus YEL061C, strain CIN8, active compounds read low): 1.01
- normalized growth (locus YER015W, strain faa2, active compounds read low): 1.01
- normalized growth (locus YER016W, strain bim1, active compounds read low): 1.02
- normalized growth (locus YER110C, active compounds read low): 0.981
- normalized growth (locus YER111C, strain swi4, active compounds read low): 1.01
- normalized growth (locus YER155C, strain BEM2 (second series), active compounds read low): 1.01
- normalized growth (locus YER155C, strain BEM2, active compounds read low): 1.01
- normalized growth (locus YER167W, strain BCK2, active compounds read low): 1.02
- normalized growth (locus YFR010W, strain ubp6, active compounds read low): 1.02
- normalized growth (locus YGL078C, strain dbp3, active compounds read low): 0.987
- normalized growth (locus YGL086W, strain mad1, active compounds read low): 0.99
- normalized growth (locus YGL167C, strain pmr1, active compounds read low): 1.03
- normalized growth (locus YGL173C, strain kem1, active compounds read low): 1.02
- normalized growth (locus YGL227W, strain vid30, active compounds read low): 1.02
- normalized growth (locus YGL240W, strain doc1, active compounds read low): 1.02
- normalized growth (locus YGL248W, strain PDE1, active compounds read low): 1
- normalized growth (locus YGL253W, strain hxk2, active compounds read low): 1.02
- normalized growth (locus YGR135W, strain pre9, active compounds read low): 0.951
- normalized growth (locus YGR252W, strain gcn5, active compounds read low): 0.903
- normalized growth (locus YHR013C, strain ard1, active compounds read low): 1.41 [resistant] (active)
- normalized growth (locus YHR027C, strain rpn1, active compounds read low): 1
- normalized growth (locus YHR030C, strain SLT2, active compounds read low): 1.05
- normalized growth (locus YHR079C, strain IRE1 (second series), active compounds read low): 0.995
- normalized growth (locus YHR079C, strain IRE1, active compounds read low): 1.04
- normalized growth (locus YHR094C, strain hxt1, active compounds read low): 0.993
- normalized growth (locus YHR129C, strain ARP1, active compounds read low): 1.01
- normalized growth (locus YHR142W, strain chs7, active compounds read low): 1.01
- normalized growth (locus YHR200W, strain rpn10, active compounds read low): 0.963
- normalized growth (locus YIL066C, strain RNR3, active compounds read low): 1.04
- normalized growth (locus YIL073C, strain SPO22, active compounds read low): 0.97
- normalized growth (locus YIL125W, strain kgd1, active compounds read low): 0.988
- normalized growth (locus YIR030C, strain dcg1, active compounds read low): 0.997
- normalized growth (locus YJL092W, strain hpr5, active compounds read low): 1.01
- normalized growth (locus YJL095W, strain BCK1 (second series), active compounds read low): 1.04
- normalized growth (locus YJL095W, strain BCK1, active compounds read low): 1.01 and 1.04
- normalized growth (locus YJL115W, strain asf1, active compounds read low): 1.02
- normalized growth (locus YJL129C, strain trk1, active compounds read low): 1.01
- normalized growth (locus YJL134W, strain LCB3, active compounds read low): 1.01
- normalized growth (locus YJL154C, strain vps35, active compounds read low): 1.01
- normalized growth (locus YJL164C, strain tpk1, active compounds read low): 0.974
- normalized growth (locus YJL166W, strain qcr8, active compounds read low): 1.04
- normalized growth (locus YJL168C, strain set2, active compounds read low): 1
- normalized growth (locus YJL187C, strain SWE1 (second series), active compounds read low): 0.99
- normalized growth (locus YJR043C, strain POL32, active compounds read low): 1.04
- normalized growth (locus YJR066W, strain TOR1, active compounds read low): 0.98
- normalized growth (locus YKL009W, strain mrt4, active compounds read low): 1.04
- normalized growth (locus YKL068W, active compounds read low): 0.993
- normalized growth (locus YKL085W, strain MDH1 (second series), active compounds read low): 0.997
- normalized growth (locus YKL085W, strain MDH1, active compounds read low): 0.997
- normalized growth (locus YKL160W, strain elf1, active compounds read low): 1.04
- normalized growth (locus YKR001C, strain vps1, active compounds read low): 0.977
- normalized growth (locus YKR026C, strain gcn3, active compounds read low): 1.01
- normalized growth (locus YKR091W, strain srl3, active compounds read low): 1.01
- normalized growth (locus YLL001W, strain dnm1, active compounds read low): 0.965
- normalized growth (locus YLL026W, active compounds read low): 1.01
- normalized growth (locus YLL041C, strain sdh2, active compounds read low): 1.01
- normalized growth (locus YLR027C, strain aat2, active compounds read low): 1.01
- normalized growth (locus YLR039C, strain RIC1, active compounds read low): 1.08
- normalized growth (locus YLR058C, strain SHM2, active compounds read low): 1.01
- normalized growth (locus YLR102C, strain apc9, active compounds read low): 0.985
- normalized growth (locus YLR113W, strain HOG1, active compounds read low): 0.962
- normalized growth (locus YLR221C, strain rsa3, active compounds read low): 1.01
- normalized growth (locus YLR258W, strain gsy2, active compounds read low): 1.01
- normalized growth (locus YLR262C, strain YPT6 (second series), active compounds read low): 1
- normalized growth (locus YLR268W, strain sec22, active compounds read low): 1.01
- normalized growth (locus YLR320W, strain mms22, active compounds read low): 1.04
- normalized growth (locus YLR330W, strain CHS5, active compounds read low): 1.01
- normalized growth (locus YLR342W, strain FKS1 (second series), active compounds read low): 1.04
- normalized growth (locus YLR342W, strain FKS1, active compounds read low): 1
- normalized growth (locus YLR357W, strain rsc2, active compounds read low): 1.01
- normalized growth (locus YLR370C, strain arc18, active compounds read low): 1.02
- normalized growth (locus YLR371W, strain rom2, active compounds read low): 1
- normalized growth (locus YLR384C, strain iki3, active compounds read low): 1
- normalized growth (locus YLR418C, strain cdc73, active compounds read low): 0.959
- normalized growth (locus YML016C, strain PPZ1, active compounds read low): 1.01
- normalized growth (locus YML032C, strain rad52, active compounds read low): 0.993
- normalized growth (locus YML120C, strain ndi1, active compounds read low): 0.993
- normalized growth (locus YML124C, strain tub3, active compounds read low): 0.988
- normalized growth (locus YMR058W, strain fet3, active compounds read low): 1.02
- normalized growth (locus YMR078C, strain ctf18, active compounds read low): 0.986
- normalized growth (locus YMR125W, strain sto1, active compounds read low): 1
- normalized growth (locus YMR129W, active compounds read low): 1
- normalized growth (locus YMR205C, strain PFK2, active compounds read low): 1.01
- normalized growth (locus YMR223W, strain ubp8, active compounds read low): 0.969
- normalized growth (locus YMR231W, strain pep5, active compounds read low): 1.02
- normalized growth (locus YMR307W, strain GAS1, active compounds read low): 1.05
- normalized growth (locus YNL067W, strain RPL9B, active compounds read low): 0.976
- normalized growth (locus YNL071W, strain lat1, active compounds read low): 1.02
- normalized growth (locus YNL153C, strain GIM3, active compounds read low): 0.996
- normalized growth (locus YNL183C, strain NPR1, active compounds read low): 0.99
- normalized growth (locus YNL209W, strain ssb2, active compounds read low): 1.01
- normalized growth (locus YNL233W, strain BNI4, active compounds read low): 0.998
- normalized growth (locus YNL248C, strain rpa49, active compounds read low): 1.03
- normalized growth (locus YNL250W, strain rad50, active compounds read low): 0.959
- normalized growth (locus YNL271C, strain bni1, active compounds read low): 0.999
- normalized growth (locus YNL298W, strain CLA4, active compounds read low): 0.997
- normalized growth (locus YNL307C, strain MCK1, active compounds read low): 0.983
- normalized growth (locus YNL322C, strain KRE1 (second series), active compounds read low): 1.01
- normalized growth (locus YNL322C, strain KRE1, active compounds read low): 1.01
- normalized growth (locus YNR049C, strain mso1, active compounds read low): 1.03
- normalized growth (locus YNR052C, strain pop2, active compounds read low): 0.972
- normalized growth (locus YOL006C, strain TOP1, active compounds read low): 1.09
- normalized growth (locus YOL012C, strain htz1): 0.612
- normalized growth (locus YOL147C, strain pex11, active compounds read low): 0.99
- normalized growth (locus YOR001W, strain rrp6, active compounds read low): 1.03
- normalized growth (locus YOR061W, strain CKA2, active compounds read low): 1.02
- normalized growth (locus YOR069W, strain VPS5, active compounds read low): 1
- normalized growth (locus YOR070C, strain gyp1, active compounds read low): 1.02
- normalized growth (locus YOR080W, strain dia2, active compounds read low): 1.01
- normalized growth (locus YOR083W, strain WHI5, active compounds read low): 1.01
- normalized growth (locus YOR106W, strain vam3, active compounds read low): 1.01
- normalized growth (locus YOR136W, strain idh2, active compounds read low): 0.979
- normalized growth (locus YOR144C, strain elg1, active compounds read low): 0.987
- normalized growth (locus YOR184W, strain ser1, active compounds read low): 1.03
- normalized growth (locus YOR231W, strain MKK1, active compounds read low): 1.03
- normalized growth (locus YOR265W, strain rbl2, active compounds read low): 0.991
- normalized growth (locus YOR270C, strain vph1, active compounds read low): 1.07
- normalized growth (locus YOR290C, strain snf2, active compounds read low): 1.01
- normalized growth (locus YOR316C, strain cot1, active compounds read low): 0.984
- normalized growth (locus YPL051W, strain arl3, active compounds read low): 1.02
- normalized growth (locus YPL055C, strain LGE1, active compounds read low): 1.04
- normalized growth (locus YPL078C, strain atp4, active compounds read low): 1.01
- normalized growth (locus YPL106C, strain sse1, active compounds read low): 1.06
- normalized growth (locus YPL240C, strain hsp82, active compounds read low): 1.01
- normalized growth (locus YPL241C, strain CIN2, active compounds read low): 1.01
- normalized growth (locus YPL256C, strain CLN2, active compounds read low): 1.05
- normalized growth (locus YPR119W, strain clb2, active compounds read low): 0.992
- normalized growth (locus YPR141C, strain kar3, active compounds read low): 0.993
- normalized growth (locus YPR163C, strain tif3, active compounds read low): 0.99
- normalized growth (locus YPR167C, strain met16, active compounds read low): 0.985
- normalized growth (strain wtn01, active compounds read low): 0.99
